# Source: PubChem
# TDP1 cell CPT – DT40-hTDP1 cell growth loss with CPT; hit rate 12% among 420,000; Potency, µM (doses to about 46.2 µM), for inactives: top-dose activity change, negative = growth inhibition, usual class: inhibitors; AID 686979; chicken DT40 Tdp1-/-;hTDP1 cells + 20 nM CPT, ATP luminescence, 48 h; note: potency is the fitted concentration of half-maximal effect; nearly all actives have a fitted effect of over 55% in size
#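 Chicken DT40 Tdp1-/- cells stably complemented with human TDP1 were seeded at 400 cells/well in medium containing 20 nM camptothecin, exposed to pin-transferred compounds, and grown at 37 °C for at least 48 hr. Viability was read as ATP luminescence.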
# IL1B secr inh – blocks inflammasome-driven IL-1 beta release; activity change, % at 57.5 µM; hit rate 4.7% among 360,000; THP-1 LPS/ATP IL-1B secretion, AlphaLISA, 16 h; hits give low values; in the data active = activity change below about -50%; inconclusive = mostly about -30% to -49%
#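 Secreted IL-1B measured by AlphaLISA bead assay after 16 h compound exposure of THP-1 cells; compounds (final up to 57.5 uM) added 1 h before LPS (250 ng/mL) and ATP (1.25 mM) stimulation; lower signal means less secretion.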
# HT1080-NT tox – kills 2HG-producing HT-1080-NT fibrosarcoma cells. hit rate 1.6% among 360,000. Potency, µM (highest dose often 46.1 µM), for inactives: top-dose activity, negative = less viability, actives largely listed as cytotoxic. HT-1080-NT fibrosarcoma viability, CellTiter-Glo ATP luminescence, 48 h;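 note: NT is the 2HG producing partner of a matched IDH1 knockdown line; potency is the fitted concentration of half-maximal effect; 0% = DMSO-treated cells and -100% = media-only wells without cells; nearly all actives have a fitted effect of over 55% in size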
#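 Luminescent CellTiter-Glo readout after 48 hours of compound exposure at 37 degrees C defined viability of HT-1080-NT cells. Activity was normalized to DMSO wells and cell-free media wells; concentration-response curves were fitted and assigned curve classes.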
# DT40 TDP1 no CPT – qHTS for Inhibitors of human tyrosyl-DNA phosphodiesterase 1 (TDP1): qHTS in cells in absence of CPT; DT40 Tdp1-/- hTDP1 cells, no CPT, ATP luminescence, 48 h; Potency, µM (doses to about 46.2 µM), for inactives: at the top dose activity change, negative = growth inhibition, usual class: inhibitors; hit rate 15% among 420,000; AID 686978, 2013; note: potency is the fitted concentration of half-maximal effect; nearly all actives have a fitted effect of over 55% in size
#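 Seeded 400 DT40-hTDP1 cells/well (vehicle DMSO, no 20 nM CPT); pinned compounds; ≥48 hr at 37 °C; CellTiter-Glo luminescence as viability measure.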
# HT1080 IDH1KD tx – toxicity to HT-1080 IDH1 knockdown cells (counter line) | HT-1080 IDH1 knockdown viability, ATP luminescence, 48 h | Potency, µM (doses to about 46.1 µM), without a hit: at the top dose activity, negative = toxicity, most hits filed as cytotoxic | hit rate 2% among 360,000 | AID 686971;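 note: potency is the fitted concentration of half-maximal effect; 0% = DMSO wells and -100% = cell-free medium wells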
#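 IDH1KD HT-1080 cells, 750/well, RPMI + 5% FBS; compound pinned after 2 h settling; 48 h, 37 °C; CellTiter-Glo luminescence; % activity normalised to DMSO and no-cell wells; curves fitted, classed by r2 and efficacy.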
# * = called active by the depositor; ? = inconclusive; · = no result given. A selection: hits, their analogues and other compounds. The true share with any hit is near 19%. Unless noted, calls come from the whole dose curve; as a rule, active = well fitted curve in the direction sought with a large enough effect; inconclusive = small, poorly fitted or top-dose-only effect, or another doubt; inactive = no such curve, though single readings can be large; an effect the other way counts as inactive or inconclusive. Unless noted, % is set by controls: 0 for no effect and ±100 for the full control effect.
SMILES,TDP1 cell CPT,IL1B secr inh,HT1080-NT tox,DT40 TDP1 no CPT,HT1080 IDH1KD tx
Cc1noc(C)c1COC(=O)c1ccc(S(=O)(=O)NCc2ccco2)cc1,16µM*,-4,-5%,?,-9%
C/C=C/COC(=O)c1[nH]c2c(c1C)C(=O)CC(c1ccc(N(C)C)cc1)C2 (stereo not given),26µM*,-28,-18%,16µM*,-27%
O=C1N=C(N2CCOCC2)S/C1=C\c1ccccc1OS(=O)(=O)c1ccccc1,12µM*,12,-12%,8.2µM*,9%
CC1(C)CC(=O)C2=C(C1)NC(Nc1nc3ccccc3o1)=NC2c1cccnc1 (stereo not given),?,·,·,-26%,·
CC1=NN(C(N)=S)C(=O)C1N=Nc1ccc(Cl)cc1 (stereo not given),0.52µM*,5,-6%,1.5µM*,-18%
O=C(OCc1ccccc1)N(CCCCN(CCCNCc1ccccc1)C(=O)OCc1ccccc1)CCCNCc1ccccc1,5.2µM*,-17,?,5.2µM*,?
CCOC(=O)c1c(CC(C)C)csc1NC(=O)COC(=O)C1=NNC(=O)CC1,-25%,11,12%,-29%,10%
COc1ccc(CN2C(=O)C(CC(=O)NC3CCCC3)CC(C(=O)N(C)C)=C2C)cc1 (stereo not given),4%,-13,2%,-10%,3%
COc1ccc(N2CC(C(=O)O)CC2=O)cc1 (stereo not given),-16%,-3,6%,0%,6%
Cc1ccc(S(=O)(=O)CCC(=O)OC2CC(C)OC2=O)cc1 (stereo not given),20%,17,0%,-15%,0%
CC(=O)Nc1ccc(CCc2nc3ccccc3[nH]2)cc1,-11%,5,-5%,-4%,-4%
CC1=N/C(=C\c2ccc([N+](=O)[O-])cc2)C(=O)N1c1ccc(Cl)cc1,?,-7,-20%,?,0%
CCCCCC(=O)NC(=S)NNC(=O)CC,16µM*,87,2%,?,5%
CCOC(=O)N1CCN(C(=O)CSCC(=O)Nc2nc(-c3ccc(OC)cc3)cs2)CC1,?,-13,-19%,21µM*,-21%
CC(Oc1ccccc1)C(=O)Nc1ccc(S(=O)(=O)N2CCN(C)CC2)cc1 (stereo not given),?,-26,0%,-17%,1%
Brc1ccc2c(c1)C(C1=NCCN1)c1ccccc1CS2 (stereo not given),7.3µM*,?,0.82µM*,5.8µM*,1µM*
Oc1c(Br)cc(Br)cc1/C=N/c1nc2c(s1)CCCC2,?,28,?,16µM*,?
CCOc1ccccc1N1CC(C(=O)Nc2cc(Cl)ccc2-n2cncn2)CC1=O (stereo not given),-16%,5,-13%,-20%,-8%
COCCn1c(=S)[nH]c2cc(C(=O)N3CCN(Cc4ccccc4)CC3)ccc2c1=O,-26%,·,13%,?,22%
O=C(N/N=C/c1ccccn1)c1cc([N+](=O)[O-])cc([N+](=O)[O-])c1,?,100,-11%,21µM*,-9%
CCCNC(=O)C1CCC(CNS(=O)(=O)c2ccc3c(c2)CC(C)N3C(C)=O)CC1 (stereo not given),?,0,-4%,?,-3%
CCCCOc1ccc(C(=O)N(Cc2ccc(N(C)C)cc2)Cc2ccco2)cc1,?,·,·,13µM*,·
Cc1ccc(S(=O)(=O)N2CCN(c3nc(-n4c(=O)[nH]c5ccccc54)nc4ccccc34)CC2)cc1,11µM*,·,-8%,13µM*,-6%
Nc1ncnc2c1ncn2[C@@H]1O[C@H](CO)[C@@H](O)[C@H]1O,-11%,-2,?,-28%,26%
COc1ccc(NC(=O)C2C3C=CC4(O3)C2C(=O)N(CCN2CCCCC2)C4C(=O)NC2CCCC(C)C2C)cc1 (stereo not given),-2%,?,-16%,-22%,-13%
SMILES,TDP1 cell CPT,IL1B secr inh,HT1080-NT tox,DT40 TDP1 no CPT,HT1080 IDH1KD tx
CCc1nccn1-c1cc(C(C)(C)C)nc2c(-c3ccc(Cl)cc3)cnn12,?,-7,12%,18µM*,12%
COc1ccccc1NC(=O)Cn1c(=O)n(Cc2cccs2)c(=O)c2cccnc21,21µM*,·,·,-77%,·
CCOC(=O)C1CCCN(C(=O)C2CCN(S(=O)(=O)c3c(C)noc3/C=C/c3ccc(C)cc3)CC2)C1 (stereo not given),18µM*,·,·,?,·
O=C(Cn1cc(C(=O)c2cccs2)c2ccccc21)NCc1ccc2c(c1)OCO2,?,?,0%,?,-11%
CN(C(=O)CSc1cc(C(=O)c2nccn2C)c2ccccc2n1)c1ccccc1,15µM*,-56*,-26%,18µM*,-28%
Cc1cc(C)cc(N(C(=O)c2snc(C(N)=O)c2N)C(C(=O)NCC2CCCO2)c2ccc(C)o2)c1 (stereo not given),?,-51*,-8%,21µM*,-7%
COc1ccc(C(=O)C[n+]2cc(Br)cc(Br)c2)cc1,-5%,·,·,3%,·
Cc1ccc(CNCC(O)(c2ccc(F)cc2)c2ccc(F)cc2)cc1,21µM*,-16,-21%,?,-17%
CCCN(CCC)S(=O)(=O)c1ccc(C(=O)Nc2nc(-c3ccccc3)c(C(=O)OCC)s2)cc1,?,19,10%,?,3%
COc1cc(NC(=O)C2CCN(c3cnc4ccccc4n3)CC2)cc(OC)c1OC,-3%,·,·,-21%,·
O=[N+]([O-])c1ccc(Sc2cccc3cccnc23)c2cccnc12,18µM*,27,0%,26µM*,4%
Nc1ccc(S(=O)(=O)N2CCCc3ccccc32)cc1,-9%,21,0%,-26%,-4%
Cc1ccc(-n2ncc(C(=O)NCCc3c[nH]c4ccccc34)c2C2CCN(C(=O)OC(C)(C)C)CC2)cc1C,16µM*,·,·,?,·
O=C(CSc1nnc2ccc(-c3ccc(F)cc3)nn12)NCC1CCCO1 (stereo not given),7%,-3,10%,-17%,4%
COc1ccc(COC(=O)C2CCN(C(=O)c3ccc(Cl)cc3)CC2)cc1F,?,0,-14%,?,-8%
O=C(C(Br)=Cc1ccccc1)c1ccccc1,0.73µM*,-110*,5.8µM*,1.3µM*,?
c1ccc(N2CCOCC2)c(Nc2nc3ccccc3n3cnnc23)c1,21µM*,-10,-3%,16µM*,-7%
CCOC(=O)c1c(S(=O)(=O)NCC(=O)Nc2cccc(C)c2)c(C)n(C)c1C,1%,2,3%,16%,12%
COc1ccc(C(=O)Nc2ccccc2CCC2CCCCN2C)cc1 (stereo not given),15%,·,·,-30%,·
CN(C(=O)c1cnn(-c2ncc3c(n2)-c2ccccc2CCC3)c1C1CC1)C1CCOC1 (stereo not given),7%,·,·,-19%,·
O=C(N/N=C/c1cc(Br)ccc1O)c1ccccc1Cl,0.65µM*,53,?,0.92µM*,16µM*
